35 compounds from PubChem BioAssay can be followed below.

Structures are written as SMILES.

This assay is described as follows: RPMI8226 myeloma cell viability, profiling panel, resazurin fluorescence, basal, 24 h, PK04 Diversity Set (AID 1180).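 Note: RPMI8826 multiple myeloma cell line at 5000 cells per well; test concentration not given here.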 The conditions noted are these: higher = more signal.
Regarding `C=CCN1C(=O)[C@@]2(O[C@@H](CCO)[C@H]([Si](C)(C)c3ccc(OC)cc3)[C@H]2C)c2cc(NC(=O)[C@H](C)O)ccc21`, the z-score is -2.3. The value for `COC(=O)[C@@]1(Cc2ccc(OC)cc2)[C@H]2c3cc(C(=O)N4CCCC4)n(CCF)c3C[C@H]2CN1C(=O)c1ccccc1` was -1.72; that for `O=C1N(Cc2ccccc2)c2ccccc2[C@H]2OC(c3ccc(OCCCO)cc3)=N[C@@]12CCS(=O)(=O)c1ccccc1` was -0.509. For the compound `CC(=O)NCCCC[C@@H]1NC(=O)[C@@H]2C[C@H](C(=O)NCCCC[N+](C)(C)C)[C@H](c3cccc(OCCO)c3)N2C1=O`, the z-score is -0.803. The value for `COCCCNC(=O)[C@@]1(Cc2ccccc2I)c2ccccc2C(=O)N(Cc2ccccc2Cl)[C@H]1c1ccc(CO)cc1` was 1.82; that for `COCCCNC(=O)[C@@]1(Cc2ccccc2CN=[N+]=[N-])N=C(c2ccc(OCCCO)cc2)O[C@H]1c1ccccc1N=[N+]=[N-]` was -2.65; that for `NCCCCCCNC(=O)[C@H]1C[C@H]2C(=O)N3CCC[C@H]3C(=O)N2[C@H]1c1ccc(O)cc1` was -0.508. The same measure for `C=C(/C(=C/C[C@@H](OC(=O)c1ccncc1)c1cccc(OCCO)c1)c1cc(C(=O)OC)ccc1OC)C(C)C`: 0.301; for `CN1C(=O)C2C=CC(C(O)COCc3ccccc3)N(Nc3ccccc3)C2C1=O` (stereo not given): 0.182; for `C=C[C@@H](O)[C@H]1CC(c2ccccc2)=NO1`: 1.08.

As for `COC(=O)[C@@]1(Cc2ccc(OC)cc2)[C@H]2c3cc(C(=O)N(C)C)n(CCF)c3C[C@H]2CN1C(=O)c1ccccc1`, the z-score was -0.102. For the compound `C=CCC(OC(C)=O)[C@@H]1[C@@H](N(Cc2ccc(-c3cccc(C(F)(F)F)c3)o2)C(=O)c2cccc3ccccc23)c2cc(OCCCO)ccc2N1C(=O)c1ccc(-c2ccccc2)cc1` (stereo not given in full), the z-score is -0.851. The value for `COc1cc(NN2C(C(O)c3ccc(I)cc3)C=CC3C(=O)N(C)C(=O)C32)cc(OC)c1OC` (stereo not given) was -0.786; that for `C=CCC(OC(C)=O)[C@@H]1[C@@H](N(Cc2cccc3ccccc23)C(=O)Cc2ccc(F)cc2)c2cc(OCCCO)ccc2N1C(=O)Cc1ccc(OC)cc1` (stereo not given in full) was 1.01. As for `C=CCOC(=O)[C@@H]1[C@H]2C(=O)O[C@H](c3ccccc3)[C@H](c3ccccc3)N2[C@H](c2ccc(OCCOC(=O)[C@H]3C[C@H]4C(=O)N[C@@H](Cc5ccccc5)C(=O)N4[C@H]3c3cccc(OCCO)c3)cc2)[C@@]12C(=O)Nc1ccc(I)cc12`, the z-score was -1.01.

In turn, `CC(C)c1ccc(NN2C(C(O)c3cccs3)C=CC3C(=O)N(c4ccccc4)C(=O)C32)cc1` (stereo not given) showed a z-score of -1.14.

With `CC1CC/C=C\[C@H]2OC34C=CCN(Cc5ccccc5)C(=O)[C@H]3N(CCO)C(=O)[C@@H]4C2C(=O)O1` (stereo not given in full), the z-score was 0.301. With `COCCOC(=O)N1C(=O)[C@@]2(c3cc(C#CC4(O)CCCCCC4)ccc31)[C@H](C(=O)N1CCc3cc(OC)c(OC)cc3C1)[C@H]1C(=O)O[C@H](c3ccccc3)[C@H](c3ccccc3)N1[C@@H]2c1ccccc1OCCO`, the z-score is 0.793.

Regarding `COc1ccc([Si](C)(C)[C@H]2[C@H](CC(=O)N3CCC[C@H]3CO)O[C@@]3(C(=O)N(Cc4ccc(N5C(=O)c6cccc7cccc5c67)cc4)c4ccccc43)[C@@H]2C)cc1`, the z-score was -1.16. As to `C=C(C(=O)CC[C@H](OC(=O)c1cccnc1)c1ccc(OCCO)cc1)C(C)C`, the z-score is -2.53.

As to `COC(=O)[C@@]1(Cc2ccccc2)[C@H]2c3cc(C(=O)N4CCCC4)n(CCO)c3C[C@H]2CN1C(=O)c1ccccc1`, the z-score came to 0.309.

Consider `C=CCNC(=O)[C@H]1[C@@H]2C(=O)O[C@@H](c3ccccc3)[C@@H](c3ccccc3)N2[C@@H](c2ccc(OCCO)cc2)[C@]12C(=O)N(C(=O)OCCOC)c1ccc(C#CC3=CCCCC3)cc12`, for which the z-score came out at 0.136. In turn, `O=C1C2C=CC(C(O)c3cccc4ccccc34)N(Nc3ccccc3)C2C(=O)N1c1ccccc1` (stereo not given) had a z-score of -0.0011. In turn, `Cc1ccc(S[C@]2(C(=O)O)CC(=O)N(C3CCCCC3)[C@@H]2c2ccc(CO)cc2)cc1` displayed a z-score of 0.273.

`CC(=O)NCCCC[C@@H]1NC(=O)[C@H]2C[C@@H](C(=O)NCCCCCN)[C@@H](c3cccc(OCCO)c3)N2C1=O` gave a z-score of 1.5. The same measure for `C=C(CCCC)/C(=C/C[C@@H](OC(=O)c1ccncc1)c1ccccc1OCCO)c1cc(C(=O)OC)ccc1OC`: -0.94; for `C=CC[C@]1(C(=O)N2CCOCC2)N=C(c2ccc(OCCCO)cc2)O[C@H]1c1ccccc1CN=[N+]=[N-]`: -1.03. The same measure for `C=C(C)[C@@H]1CC=C(C(O)C2C=CC3C(=O)N(C4CCCCC4)C(=O)C3N2Nc2ccc(OC)cc2)CC1` (stereo not given in full): 0.199; for `CC1(C)[C@@H]2CC(C(O)C3C=CC4C(=O)N(c5ccccc5)C(=O)C4N3Nc3ccccc3F)=C[C@@H]1C2` (stereo not given in full): -1.19.

As for `[N-]=[N+]=NCc1ccccc1[C@H]1OC(c2ccc(OCCCO)cc2)=N[C@@]1(Cc1ccccc1N=[N+]=[N-])C(=O)N1CCCCC1`, the z-score is -2.94. The same measure for `CC(C)N1CC=CC23O[C@@H]4C=CCOC(=O)[C@@H]4[C@H]2C(=O)N(CCCCCCO)[C@@H]3C1=O` (stereo not given in full): 0.704; for `CN1C(=O)C2C=CC(C(O)C3CCCCC3)N(N(c3ccccc3)c3ccccc3)C2C1=O` (stereo not given): -1.54.

For `CC(C)(C)OC(=O)CC[C@]1(C(=O)O)COC(c2ccc(OCCCO)cc2)=N1`, the z-score is -0.0624. The value for `O=C1O[C@H](c2ccccc2)[C@H](c2ccccc2)N2[C@H]1[C@@H](C(=O)N1CCN(c3ncccn3)CC1)[C@]1(C(=O)Nc3ccc(C#CCCO)cc31)[C@H]2c1ccc(OCCO)cc1` was 0.747.

As to `CN1C(=O)C2C=CC(C(O)c3cccc4ccccc34)N(NC(=O)OC(C)(C)C)C2C1=O` (stereo not given), the z-score was -0.693.
